How the values were obtained:
Conditions in all cases: concentration: 1 μM,replicates: in singlicate; n = 1
[1] = test system: T1, RSK4(Kin.Dom.1-N-terminal)
T1 construct: gene RPS6KA6

[2] = test system: T2, RSK4(Kin.Dom.2-C-terminal)
T2 construct: gene RPS6KA6

S6K1 = test system: S6K1
SBK1 = test system: SBK1
SGK2 = test system: SGK2
SGK3 = test system: SGK3
SGK = test system: SGK
SIK2 = test system: SIK2
SIK = test system: SIK
SLK = test system: SLK
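Note: KINOMEscan kinase panel screen.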

Row | SMILES | %Inh [1] | %Inh [2] | %Inh (S6K1) | %Inh (SBK1) | %Inh (SGK2) | %Inh (SGK3) | %Inh (SGK) | %Inh (SIK2) | %Inh (SIK) | %Inh (SLK)
1 | Cc1cccc2c(-c3ccncc3)c(-c3ccc(F)cc3)nn12.Cl [GW461487] | 21% | 83% | 5% | 8% | 8% | 13% | 0% | 0% | 0% | 15%
2 | Cc1n[nH]c2cc(Nc3ccnc(Nc4cccc(CN5CCOCC5)c4)n3)ccc12 [GW682569] | 19% | 16% | 0% | 0% | 0% | 17% | 0% | 33% | 46% | 0%
3 | CC(=O)Nc1nc2cnc(Nc3cc(NC(=O)c4cccc(CC(C)(C)C#N)c4)ccc3C)nc2s1 | 25% | 0% | 0% | 52% | 0% | 0% | 4% | 0% | 24% | 1%
4 | NC(=O)c1ccc(-c2cc3ncnc(SCC(=O)O)c3s2)cc1 | 0% | 0% | 15% | 0% | 0% | 0% | 0% | 7% | 6% | 10%
5 | CC(=O)Nc1ccc(-c2cc3ncnc(SCC(=O)O)c3s2)cc1 | 13% | 18% | 0% | 22% | 0% | 39% | 0% | 24% | 6% | 18%
6 | Cn1ccc2ncnc(Oc3ccc(NC(=O)Nc4cnn(C(C)(C)C)c4)c(Cl)c3)c21 | 22% | 0% | 1% | 0% | 12% | 2% | 10% | 10% | 14% | 79%
7 | NC(=O)Nc1sc(-c2ccc(F)cc2)cc1C(N)=O [GW789449] | 76% | 4% | 3% | 16% | 10% | 31% | 1% | 16% | 21% | 25%
8 | Cn1ccc2ncnc(Oc3ccc(NC(=O)Nc4cncc(C(F)(F)F)c4)c(Cl)c3)c21 | 0% | 12% | 0% | 0% | 0% | 0% | 0% | 0% | 0% | 20%
9 | Cn1ccc2ncnc(Oc3ccc(NC(=O)Nc4cccc(C(F)(F)F)c4)c(F)c3)c21 | 0% | 2% | 22% | 0% | 0% | 2% | 0% | 3% | 28% | 54%
10 | CS(=O)(=O)c1cccc(CNc2nc(Nc3ccc4c(c3)[C@@H]3C[C@@H]4CNC3=O)ncc2C(F)(F)F)c1 | 73% | 5% | 0% | 81% | 0% | 25% | 43% | 47% | 45% | 98.2%
11 | CS(=O)(=O)Nc1ccc(-c2ccnc3[nH]ccc23)cc1 [GSK993273] | 27% | 60% | 37% | 55% | 13% | 12% | 24% | 39% | 9% | 49%
12 | CS(=O)c1ccc(-c2coc3ccc(-c4n[nH]c(=O)o4)cc23)cc1 (centres unmarked) | 6% | 27% | 3% | 85% | 12% | 15% | 31% | 11% | 2% | 9%
13 | COc1cccc(OC)c1C(=O)Nc1cccc(-c2nn3ccccc3c2-c2ccnc(Nc3cccc(F)c3)n2)c1 [GSK361065] | 0% | 12% | 0% | 0% | 26% | 65% | 18% | 0% | 25% | 41%
14 | Cn1ccc2ncnc(Oc3ccc(NC(=O)Nc4ccnc(C(F)(F)F)c4)c(Cl)c3)c21 | 0% | 2% | 0% | 0% | 10% | 0% | 9% | 8% | 4% | 10%
15 | COc1cc(Nc2nccc(N3CCC(NC(=O)c4cccc(C#N)c4)C3)n2)cc(OC)c1OC (centres unmarked) [GSK1379751] | 0% | 9% | 0% | 22% | 2% | 0% | 3% | 0% | 0% | 1%
16 | Cc1ccc(Nc2ccnc(Nc3ccc4c(c3)CS(=O)(=O)C4)n2)cc1O.Cl [GW579362] | 0% | 35% | 1% | 55% | 0% | 9% | 0% | 60% | 58% | 99.2%
17 | CCOC(=O)N1CCC(n2cnc(-c3ccc(F)cc3)c2-c2ccnc(N)n2)CC1 [SB-219952] | 9% | 65% | 22% | 0% | 33% | 6% | 17% | 0% | 0% | 0%

Source: paper PMC5540273 (PLoS ONE, 2017)
